# Records with an inconclusive call do not appear. A call without a number means that no potency is given here. Values without a mark were called inactive. Activity calls are given as the source filed them. Unless noted, calls follow the shape of the dose curve; as a rule, active = well fitted curve in the direction sought with a large enough effect in the repeat runs; inconclusive = weak or mixed curves; inactive = no such curve, though single readings can be large; an effect the other way counts as inactive or inconclusive.
# Legend:
# [1] = qHTS assay to identify small molecule agonists of the peroxisome proliferator-activated receptor delta (PPARd) signaling pathway - cell viability counter screen (AID 743211); also: nearly all actives have a fitted effect of over 55% in size; also: potency is read from the fitted curve at half-maximal effect
# Method in brief: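 Viability of GeneBLAzer PPARd UAS-bla HEK293H cells was assessed after 17 h compound incubation at 37C, using CellTiter-Glo reagent added after the reporter read and luminescence recorded 30 min later.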
# [2] = qHTS assay to identify small molecule antagonists of the peroxisome proliferator-activated receptor delta (PPARd) signaling pathway - cell viability counter screen (AID 743213); also: nearly all actives have a fitted effect of over 50% in size; also: potency is read from the fitted curve at half-maximal effect
# Method in brief: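 Viability counter-screen, qHTS format: PPARd-bla HEK293H, L165041 300 nM final, 17 h compound exposure at 37 C, CellTiter-Glo luminescence after 30 min RT.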
# [3] = qHTS assay to identify small molecule agonists of the farnesoid-X-receptor (FXR) signaling pathway - cell viability counter screen (AID 743218); also: nearly all actives have a fitted effect of over 45% in size
# Method in brief: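 Parallel cytotoxicity test: compound-treated (16 h, 37 C) HEK 293T FXR-bla reporter cells were lysed with CellTiter-Glo and luminescence recorded.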
# [4] = qHTS assay to identify small molecule antagonists of the farnesoid-X-receptor (FXR) signaling pathway - cell viability counter screen (AID 743221; active = well fitted cell-killing curve with a large enough effect in the repeat runs, not every such curve was filed as active; also: nearly all actives have a fitted effect of over 50% in size)
# Method in brief: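 Quantitative HTS of the Tox21 10K library run in parallel with the beta-lactamase reporter read. HEK 293T cells carrying a UAS-driven bla reporter got compound and 50 uM CDCA (final) for 16 h; ATP-based luminescence followed.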
# [5] = qHTS assay to identify small molecule agonists of the vitamin D receptor (VDR) signaling pathway - cell viability counter screen (AID 743224); also: nearly all actives have a fitted effect of over 50% in size; also: potency is read from the fitted curve at half-maximal effect
# Method in brief: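 Plated VDR-bla cells (4 h, 37C) received compound, incubated 16 h, then LiveBLAzer substrate 2 h RT; CellTiter-Glo added afterwards, luminescence read at 30 min.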
# [6] = qHTS assay to identify small molecule antagonists of the vitamin D receptor (VDR) signaling pathway - cell viability counter screen (AID 743225); also: nearly all actives have a fitted effect of over 50% in size; also: potency is read from the fitted curve at half-maximal effect
# Method in brief: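 Cells (VDR-UAS-bla HEK 293T) are plated, rested 4 h at 37C, dosed with compound and 3 nM final 1-alpha,25-dihydroxy vitamin D3, and incubated 16 h. Viability is taken from CellTiter-Glo luminescence in the reporter wells.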
# [7] = qHTS assay to identify small molecule agonists of the NFkB signaling pathway (AID 1159509; active = well fitted curve in the direction sought with a large enough effect in the signal ratio in the repeat runs, not every such curve was filed as active; the % refers to the signal ratio; also: potency is read from the fitted curve at half-maximal effect; as to activation: series mostly up to about 61 µM)
# Method in brief: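 ME-180 NFkB-bla, 2,000 cells/well, overnight plating; cpd pinned in DMSO, 5 h 37 C; B/G FRET substrate 1.5 h RT; ex 405, em 460/530 nm.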
# [8] = qHTS assay to identify small molecule agonists of the NFkB signaling pathway - cell viability counter screen (AID 1159515; calls by dose curve; also: series mostly up to about 61 µM; nearly all actives have a fitted effect of over 55% in size)
# Method in brief: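 Using the same wells as the NFkB reporter read, ME-180 NFkB-bla cells given compounds for 5 hr were assessed for viability via CellTiter-Glo, with luminescence taken after a 30 min room-temperature incubation.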
# [9] = qHTS assay to identify small molecule agonists of the endoplasmic reticulum stress response signaling pathway - cell viability counter screen (AID 1159517; calls by dose curve; also: nearly all actives have a fitted effect of over 50% in size; also: potency is read from the fitted curve at half-maximal effect)
# Method in brief: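 CellTiter-Glo was added to wells already read for beta-lactamase FRET, and luminescence was recorded 30 min later. Cells: ESRE-bla HeLa, 1,500 per well, compound exposure 5 hr at 37 C.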
# [10] = qHTS assay to identify small molecule antagonists of the retinoid-related orphan receptor gamma (ROR-gamma) signaling pathway - cell viability counter screen (AID 1159520); also: nearly all actives have a fitted effect of over 50% in size; also: potency is read from the fitted curve at half-maximal effect
# Method in brief: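 Tet-on ROR gamma CHO cells (1,000/well) were plated 4 hr, given compounds in DMSO for 2 hr at 37 C, then induced with 1 uM final doxycycline for 16 hr. Viability was read as ATP by CellTiter-Glo luminescence after 30 min.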
# [11] = biological target: Nuclear receptor ROR-gamma (Homo sapiens) (UniProt P51449); test: qHTS assay to identify small molecule antagonists of the retinoid-related orphan receptor gamma (ROR-gamma) signaling pathway (AID 1159521; also: nearly all actives have a fitted effect of over 50% in size; also: potency is read from the fitted curve at half-maximal effect)
# Method in brief: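 RORγ antagonism is scored from reduced reporter luminescence in Tet-on CHO cells. Induction used 1 uM final doxycycline hyclate for 16 h at 37 C, following a 2 h compound exposure.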
# [12] = qHTS assay to identify small molecule agonists of the AP-1 signaling pathway - cell viability counter screen (AID 1159525; calls by dose curve; also: nearly all actives have a fitted effect of over 55% in size)
# Method in brief: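 ME-180 AP-1-bla, 2500 cells/well, Opti-MEM + 0.5% dialyzed FBS; overnight 37 °C; cpd 15-pt titration, 5 h 37 °C; CellTiter-Glo 30 min RT; luminescence read; normalised to TOAB and DMSO controls.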
# [13] = biological target: Peroxisome proliferator-activated receptor delta (Homo sapiens) (UniProt Q03181); test: qHTS assay to identify small molecule agonists of the peroxisome proliferator-activated receptor delta (PPARd) signaling pathway (AID 743212; calls by dose curve; also: potency is read from the fitted curve at half-maximal effect)
# Method in brief: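 A PPARd-bla HEK293H line with beta-lactamase under an Upstream Activator Sequence is treated with compounds at 37 C. Substrate loading for 2 h at room temperature precedes the fluorescence measurement.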
# [14] = biological target: Peroxisome proliferator-activated receptor delta (Homo sapiens) (UniProt Q03181); test: qHTS assay to identify small molecule antagonists of the peroxisome proliferator-activated receptor delta (PPARd) signaling pathway (AID 743215; active = well fitted inhibition curve with a large enough effect in the signal ratio in the repeat runs, not every such curve was filed as active; the % refers to the signal ratio;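 also: cells stimulated with agonist L165041 at 300 nM final during compound exposure; series mostly up to about 62 µM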)
# Method in brief: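 HEK293H UAS-bla, PPARd; agonist L165041 300 nM final with cpd in DMSO; 37 C 17 h; FRET substrate, RT 2 h; fluorescence intensity.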
# [15] = biological target: Vitamin D3 receptor (Homo sapiens) (UniProt P11473); test: qHTS assay to identify small molecule agonists of the vitamin D receptor (VDR) signaling pathway (AID 743222; calls by dose curve; also: potency is read from the fitted curve at half-maximal effect)
# Method in brief: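 In VDR-bla cells, compound-induced beta-lactamase expression is quantified by FRET substrate fluorescence. Treatment lasts 16 h at 37C; substrate develops 2 h at room temperature.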
# [16] = biological target: Vitamin D3 receptor (Homo sapiens) (UniProt P11473); test: qHTS assay to identify small molecule antagonists of the vitamin D receptor (VDR) signaling pathway (AID 743223; active = well fitted inhibition curve with a large enough effect in the signal ratio in the repeat runs, not every such curve was filed as active; the % refers to the signal ratio)
# Method in brief: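 Fluorescence from LiveBLAzer B/G FRET substrate, read after 2 h at room temperature, reflects beta-lactamase reporter activity in VDR-bla cells treated 16 h at 37C with compounds and agonist 1alpha,25-dihydroxyvitamin D3 (3 nM final).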
# [17] = qHTS assay to identify small molecule agonists of the AP-1 signaling pathway (AID 1159526; calls by dose curve)
# [18] = biological target: Bile acid receptor (Homo sapiens) (UniProt Q96RI1); test: qHTS assay to identify small molecule antagonists of the farnesoid-X-receptor (FXR) signaling pathway (AID 743217; active = well fitted inhibition curve with a large enough effect in the signal ratio in the repeat runs, not every such curve was filed as active; the % refers to the signal ratio)
# Method in brief: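 GeneBLAzer FXR-UAS-bla HEK 293T, CDCA-stimulated (50 uM final). Compound treatment 16 h, 37 °C. Detection: beta-lactamase cleavage of B/G FRET substrate, fluorescence.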
# [19] = biological target: Bile acid receptor (Homo sapiens) (UniProt Q96RI1); test: qHTS assay to identify small molecule agonists of the farnesoid-X-receptor (FXR) signaling pathway (AID 743220; active = well fitted activation curve with a large enough effect in the signal ratio in the repeat runs, not every such curve was filed as active; the % refers to the signal ratio; also: potency is read from the fitted curve at half-maximal effect)
# Method in brief: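 Beta-lactamase reporter under UAS control in GeneBLAzer FXR HEK 293T cells (5000/well) measured with LiveBLAzer FRET substrate after 2 h at room temperature. Compound exposure lasted 16 h at 37C.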
# Chain of Bile acid receptor (Homo sapiens) (Q96RI1 whole entry, looked up): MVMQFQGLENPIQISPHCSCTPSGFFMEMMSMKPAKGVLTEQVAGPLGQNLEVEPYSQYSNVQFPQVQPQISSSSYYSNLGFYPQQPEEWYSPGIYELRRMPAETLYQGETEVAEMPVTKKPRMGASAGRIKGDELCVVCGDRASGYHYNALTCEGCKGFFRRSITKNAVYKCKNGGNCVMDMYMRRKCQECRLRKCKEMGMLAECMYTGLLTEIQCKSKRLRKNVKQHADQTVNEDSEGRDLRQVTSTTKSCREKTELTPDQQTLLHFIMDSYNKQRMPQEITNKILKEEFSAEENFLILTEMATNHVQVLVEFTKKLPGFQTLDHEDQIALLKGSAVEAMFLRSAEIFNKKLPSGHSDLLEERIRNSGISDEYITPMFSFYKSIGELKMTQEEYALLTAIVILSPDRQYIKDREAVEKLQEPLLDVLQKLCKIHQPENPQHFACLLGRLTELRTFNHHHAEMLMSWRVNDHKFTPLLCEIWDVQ
# Chain of Peroxisome proliferator-activated receptor delta (Homo sapiens) (Q03181 whole entry, looked up): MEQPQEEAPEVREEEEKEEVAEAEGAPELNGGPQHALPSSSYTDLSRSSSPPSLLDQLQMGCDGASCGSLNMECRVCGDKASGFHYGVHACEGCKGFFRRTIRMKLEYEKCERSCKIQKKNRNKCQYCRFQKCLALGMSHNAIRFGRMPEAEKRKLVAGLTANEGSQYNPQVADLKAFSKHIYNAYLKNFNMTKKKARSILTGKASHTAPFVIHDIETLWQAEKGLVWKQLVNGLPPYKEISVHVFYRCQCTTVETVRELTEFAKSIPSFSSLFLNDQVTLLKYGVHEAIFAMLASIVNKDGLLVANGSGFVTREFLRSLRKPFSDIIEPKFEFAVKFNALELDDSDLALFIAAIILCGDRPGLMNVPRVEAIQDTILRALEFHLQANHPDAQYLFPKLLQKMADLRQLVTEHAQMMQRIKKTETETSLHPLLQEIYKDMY
# Chain of Vitamin D3 receptor (Homo sapiens) (P11473 whole entry, looked up): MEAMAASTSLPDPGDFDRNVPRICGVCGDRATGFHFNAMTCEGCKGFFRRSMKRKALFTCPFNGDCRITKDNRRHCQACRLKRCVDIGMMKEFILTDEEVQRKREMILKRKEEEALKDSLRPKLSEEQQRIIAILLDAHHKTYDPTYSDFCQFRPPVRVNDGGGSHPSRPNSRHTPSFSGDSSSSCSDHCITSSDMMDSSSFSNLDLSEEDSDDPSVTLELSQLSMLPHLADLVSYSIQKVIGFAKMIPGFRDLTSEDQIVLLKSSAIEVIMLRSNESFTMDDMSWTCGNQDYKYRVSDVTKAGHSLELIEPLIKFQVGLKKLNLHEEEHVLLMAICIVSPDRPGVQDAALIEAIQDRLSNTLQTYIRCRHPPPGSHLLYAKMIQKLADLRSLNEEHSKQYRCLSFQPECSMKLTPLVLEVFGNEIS
SMILES,Potency [1],Potency [2],Potency [3],Potency [4],Potency [5],Potency [6],Potency [7],Potency [8],Potency [9],Potency [10],Potency [11],Potency [12],Potency [13],Potency [14],Potency [15],Potency [16],Potency [17],Potency [18],Potency [19]
CC1(C)[C@@H](OC(=O)CCC(=O)O)CC[C@]2(C)[C@H]3C(=O)C=C4[C@@H]5C[C@@](C)(C(=O)O)CC[C@]5(C)CC[C@@]4(C)[C@]3(C)CC[C@@H]12,inactive,inactive,inactive,inactive,inactive,inactive,inactive,inactive,inactive,inactive,inactive,inactive,,,,,,,
Cc1cscn1,inactive,inactive,inactive,inactive,inactive,inactive,inactive,inactive,inactive,inactive,,inactive,inactive,inactive,inactive,inactive,inactive,,
NNC(=O)CP(=O)(c1ccccc1)c1ccccc1,inactive,inactive,inactive,inactive,inactive,inactive,inactive,inactive,inactive,inactive,,inactive,inactive,inactive,,,inactive,,
CC(C)=CC(=O)C=C(C)C,inactive,inactive,inactive,inactive,inactive,inactive,inactive,inactive,inactive,inactive,,inactive,inactive,inactive,inactive,inactive,inactive,inactive,inactive
COC(=O)c1nc(Cl)c(Cl)nc1N,29.8 µM (active),29.8 µM (active),,,11.9 µM (active),23.9 µM (active),15.1 µM (active),inactive,21.3 µM (active),13.3 µM (active),3.76 µM (active),inactive,,,11.9 µM (active),,,,29.8 µM (active)
Cc1cccc(N(C)C(=S)Oc2ccc3c(c2)CCC3)c1,inactive,inactive,inactive,inactive,inactive,inactive,inactive,inactive,inactive,inactive,,inactive,inactive,inactive,inactive,inactive,inactive,inactive,inactive
CCCC(C(=O)OCCN(CC)CC)(c1ccccc1)c1ccccc1,29.8 µM (active),,inactive,inactive,,19 µM (active),inactive,inactive,inactive,inactive,,inactive,inactive,,inactive,,,,inactive
C[C@]1(Cn2ccnn2)[C@H](C(=O)O)N2C(=O)C[C@H]2S1(=O)=O,inactive,inactive,inactive,,inactive,inactive,inactive,inactive,inactive,inactive,,inactive,,,inactive,,,,inactive
O=C1CCCCCCCCCCOCCCCO1,inactive,inactive,inactive,inactive,,inactive,inactive,inactive,inactive,inactive,inactive,inactive,inactive,inactive,inactive,inactive,,,
Nc1cccc2c1CN(C1CCC(=O)NC1=O)C2=O (stereo unspecified),inactive,inactive,inactive,inactive,inactive,inactive,inactive,inactive,inactive,inactive,inactive,,inactive,inactive,inactive,,inactive,,
CCCCN(CCCC)C(C(N)=O)c1ccc(OC)cc1 (stereo unspecified),inactive,inactive,inactive,inactive,inactive,inactive,inactive,inactive,inactive,inactive,,inactive,inactive,inactive,,,inactive,,
CCCCCCCCCCC(=O)O,inactive,,inactive,inactive,inactive,,inactive,inactive,inactive,inactive,,,,inactive,,,inactive,,
COC(=O)C1=C(C)NC(C)=C(C(=O)O[C@@H]2CCCN(Cc3ccccc3)C2)[C@@H]1c1cccc([N+](=O)[O-])c1,,inactive,,inactive,inactive,inactive,inactive,inactive,inactive,inactive,,inactive,,inactive,inactive,inactive,inactive,,
O=C1NCCN1CCO,inactive,,inactive,inactive,inactive,inactive,inactive,inactive,inactive,inactive,,inactive,,,inactive,inactive,inactive,,
CC(CN(C)C)C(C)(O)Cc1ccc(Cl)cc1 (stereo unspecified),inactive,,inactive,inactive,inactive,inactive,inactive,inactive,inactive,inactive,,inactive,inactive,,inactive,inactive,inactive,,
CCCCCC[C@@H](O)C/C=C\CCCCCCCC(=O)O,,49 µM (active),,,inactive,,inactive,inactive,inactive,inactive,,inactive,43.6 µM (active),inactive,,inactive,,inactive,
O=C(CCc1ccc(O)cc1)c1c(O)cc(O)cc1O,inactive,inactive,inactive,inactive,inactive,inactive,inactive,inactive,inactive,inactive,,inactive,inactive,inactive,,inactive,inactive,inactive,inactive
